Test results: ChEMBL document CHEMBL4513216, “Probing the Open Global Health Chemical Diversity Library for Multistage-Active Starting Points for Next-Generation Antimalarials” (ACS Infect Dis, 2020)
Hit rate of the full screen: of about 69,000 compounds, about 8,600 (12%) showed an effect of 50% or more. The sample holds strong results, similar compounds and a random draw of the others, so the mix is not that of the screen.

What follows are compounds tested on Plasmodium berghei (assay: Screen against P. berghei liver stage (PbLuc), transformed with Luciferase, at 10uM). Conditions: tested at 10 uM.
Type: functional, HepG2

| Compound | INHIBITION |
| --- | --- |
| CCNC(=O)C1(Cc2cc(-c3ccc(C)cc3)no2)CCCN(C)C1 (centres undefined) | 23% |
| CN(C)[C@H]1CCCCN(C(=O)c2cccc(N3CCS(=O)(=O)CC3)c2)C1 | 30.9% |
| CCC(=O)c1ccc(OCC(=O)NCC2CCCO2)cc1 (centres undefined) | 3.48% |
| CS(=O)(=O)NCc1nnc2n1CCN(Cc1nccs1)C2 | 18.3% |
| CCOC(=O)C1(Cc2ccccc2)CCCN(Cc2nccn2CC)C1 (centres undefined) | 35.4% |
| c1csc(CN2Cc3[nH]nc(COCC4CC4)c3C2)c1 | 46.7% |
| CNC(=O)c1nc(COc2c(C)occc2=O)no1 | -11.9% |
| O=C1CC(c2cccnc2)c2c(c(C(=O)O)cn2-c2ccc(Cl)cc2)N1 (centres undefined) | 20% |
| CC(C)CCc1nc(CNCC2CCCN2c2cccnn2)cs1 (centres undefined) | 61.3% |
| CS(=O)(=O)N1CC[C@H]2OCC[C@@]2(C(=O)NCCc2ccccn2)C1 | 38.5% |
| Cc1cc(C)n(C2CN(c3ncnc4c3CCC4)C2)n1 | 0.868% |
| CN(Cc1ccccc1)c1ccc(C(F)(F)F)cn1 | 38.6% |
| COCc1cccc(C(=O)N2C[C@@H]3CC[C@H]2CN(Cc2cscn2)C3)n1 | -38.6% |
| Cc1cc2c(N)nc(=O)n(CC(=O)Nc3ccccc3)c2s1 | 1.45% |
| CC(C)NC(=O)c1nnc2ccc(N3CCOCC3)cc2n1 | -3.11% |
| COCc1ncc(CN2CC[C@@](O)(COC)C(C)(C)C2)cn1 | 31% |
| Cc1cc(C)n(-c2cncc(NCCNS(C)(=O)=O)n2)n1 | 29% |
| O=C(c1cc(-c2cn[nH]c2)nc2ccc(F)cc12)N1CCSCC1 | 51.8% |
| Cc1cnccc1CN(C)C(=O)c1cccc(CCC(C)(C)O)c1 | -2.39% |
| Cc1cc(CN(C)C(=O)Nc2ccccc2C)no1 | 67.1% |
| O=C(c1cccnc1)N1CCC2(CCN(C(=O)N3CCCC3)CC2)C1 | 61.1% |
| CCOCc1cc(CNC2CCCc3c2cnn3CC)ccc1OC (centres undefined) | 33.8% |
| Cc1cc(C)c2c(N3CCN(CCN4CCOCC4)CC3)ncnc2n1 | 40.3% |
| Cc1nn(C)c(C)c1OCC(=O)NCc1cccc(CO)c1 | -8.92% |
| Cc1noc(C)c1CN(C)CC(=O)N1CCc2sccc2C1 | 14.4% |
| Cn1c(N)c2c(=O)n(C)c(-c3ccccc3)cc2c(C#N)c1=O | 0.868% |

| Compound | INHIBITION |
| --- | --- |
| COC(=O)c1ccc(CCn2cnc(C#N)n2)cc1 | 13.8% |
| COCC1CN(C(=O)CC2Cc3ccccc3C2)Cc2c1cnn2C (centres undefined) | 59% |
| CC(C)N1CCC2(CC1)CC(NCc1ccccn1)c1ccccc1O2 (centres undefined) | 7.31% |
| c1cc(-c2ccc3c(c2)CCC32CCN(c3nncs3)CC2)co1 | 24.9% |
| COc1ccc(C2CCCCCN2CCCNS(C)(=O)=O)cc1 (centres undefined) | 0.914% |
| CSc1nnc(CC2CCN(C(=O)COc3cccnc3)CC2)n1C | 73% |
| CCCS(=O)(=O)N1CCC(NCc2c(C)nn(C)c2OC)CC1 | -10.9% |
| CCOC[C@H]1CC[C@H]2[C@H](CCN2C(=O)c2ccncc2F)O1 | 41.4% |
| O=C1CCCN1Cc1noc(-c2ccc(Cl)cc2)n1 | -66% |
| Cc1ccccc1CNC(=O)Cn1ncc2c1c(C)nn2C | 21.7% |
| Cc1cccc(S(=O)(=O)NCC(C)N2CCN(C)CC2)c1Cl (centres undefined) | -38.2% |
| CN1CCCN(C(=O)c2nc3c(o2)CN(S(C)(=O)=O)C3)CC1 | 41.2% |
| CC(C)OCc1ccccc1CNC(=O)C(C)S(=O)(=O)C(C)C (centres undefined) | 3.84% |
| CS(=O)(=O)N1CCCC12CCCN(C(=O)c1ccc[nH]1)C2 (centres undefined) | -24.8% |
| COc1cc(C(=O)N2CC(Oc3ccccc3Cl)C2)ccn1 | 27.5% |
| CC(C)N(CC(N)=O)C(=O)c1cc(F)ccc1N1CCN(C)CC1 | 1.74% |
| OC(c1cnn(-c2ccccc2)c1)C(F)(F)F (centres undefined) | 26.5% |
| O=C(CCCN1CCOC1=O)Nc1cnn(-c2ccccc2Cl)c1 | 33.8% |
| CCCc1cnc(C)nc1N1CCC(Cn2cc(CN(C)C)nn2)CC1 | -16.1% |
| CCCN(Cc1nc2ccccc2[nH]1)Cc1ccccc1OC | 82.3% |
| c1cncc(CN2CCc3c(nnn3CC3CC3)C2COCC2CC2)c1 (centres undefined) | 27.4% |
| COc1ccc(C(C)NC(=O)Cn2ccc(=O)n(C)c2=O)cc1F (centres undefined) | -29.8% |
| CN(C)C(=O)Cc1ccc(NC(=O)NC2CCCC2)cc1 | -36.6% |
| O=C(O)CNC(=O)Cc1csc(-c2cccc(Cl)c2)n1 | 44.9% |
| CC(C)Oc1ncnc2c1CCN(Cc1ccco1)CC2 | 50.7% |
| Cc1cc(C)n(CCCNC(=O)C2CCCO2)n1 (centres undefined) | 6.09% |

| Compound | INHIBITION |
| --- | --- |
| CCCc1nc(C)c(C(=O)NCCNc2ncccn2)s1 | 19.6% |
| Cc1cnccc1NCCNC1CCN(CC(C)C)CC1 | -58.7% |
| COc1cccc(N2CCC(CNc3cc(C)nc4ncnn34)C2)c1 (centres undefined) | 65.5% |
| CCN1CCN(CCNC(=O)c2ccn(-c3ccc(F)cc3)n2)CC1 | 60.2% |
| Cc1cnc(C2CCCN(C(=O)c3c[nH]c(=O)[nH]c3=O)C2)s1 (centres undefined) | 38.2% |
| O=c1[nH]ncc(NCCOc2cccc(Br)c2)c1Cl | 15.6% |
| Cc1cc(C)n(CC2CCCN2C(=O)c2ccc3ccccc3n2)n1 (centres undefined) | 21% |
| CCc1cnc(CN(C)C(=O)NC2CCN(C)C2=O)s1 (centres undefined) | 68.2% |
| O=C(Cn1cc(-c2ccccc2)ncc1=O)Nc1nnc[nH]1 | 13% |
| COCC1COCCC12CCN(Cc1cccs1)CC2 (centres undefined) | 23.6% |
| CC(C)Oc1ccc(CNC(=O)NCc2ccncc2)cc1F | 29.5% |
| O=C1CCC(=O)N1c1nn(Cc2ccccc2Cl)cc1Cl | 20.4% |
| CCOc1ccnc(N2CCN(C(=O)c3ccncc3)CC2)n1 | 34.7% |
| CCc1nc(C2CCCN2CCS(=O)(=O)c2ccccc2)no1 (centres undefined) | 22.007% |
| Cc1ncc2c(n1)CCCC2NC(=O)c1ccccc1C(=O)O (centres undefined) | 11.6% |
| Cn1ccnc1-c1cn(CCc2nnc(N)s2)nn1 | 40.2% |
| Cc1nc(Nc2nnc(C)s2)cc(C2CCCN2)n1 (centres undefined) | -24.595% |
| O=C(CCC1CCCO1)NCCCC(=O)Nc1ccc(Cl)cc1 (centres undefined) | 36.8% |
| O=C(CCOc1ccc(Cl)cc1)NCCCn1cccn1 | 48.8% |
| Cc1ccc(C)c2c1NC(=O)C2CC(=O)O (centres undefined) | -95.1% |
| CC(=O)NC1CCN(c2nc(N(C)C)nc3c2CCCC3)CC1 | 46.6% |
| COc1cccc(COCC(O)CN2CC(n3cccn3)C2)c1 (centres undefined) | 52% |
| CN(CCn1nc2ccccn2c1=O)CC(=O)N1CCCC1 | 18.2% |
| O=C1NC[C@H]2CN(Cc3ccccn3)CCN12 | -17.2% |
| COc1nc2c(cc1C(=O)N1CCCOC(CN3CCCC3)C1)CCC2 (centres undefined) | 54.5% |
| Cc1cc(C)cc(C(=O)N2CCCN(CC(N)=O)CC2)c1 | 0.348% |

| Compound | INHIBITION |
| --- | --- |
| CCOC(C)C(=O)Nc1ccc(Sc2nncn2C)c(Cl)c1 (centres undefined) | 64.4% |
| CCC(C)N(C)CCNC(=O)c1ccccc1OCCOC (centres undefined) | 8.64% |
| Oc1ccc(-c2c(-c3ccccc3)ncn2C2CCNC2)cc1 (centres undefined) | 54.5% |
| CN(Cc1nncn1-c1cccc(C(F)(F)F)c1)S(C)(=O)=O | -19.1% |
| CC(C)(C)CC(=O)N1CCCC2(CC(C(=O)Nc3ccccc3)=NO2)C1 (centres undefined) | -32% |
| CC(Nc1cccc(CN2CCOC2=O)c1)C(=O)Nc1cccc(F)c1 (centres undefined) | 28.15% |
| COC(=O)c1cc(C(=O)N2CCCC(C)C2)n(-c2ccccc2)n1 (centres undefined) | 8.5% |
| Cc1nc2c(c(Nc3ccccn3)n1)CN(S(C)(=O)=O)CC2 | -10.4% |
| CN(C)CC1(O)CCN(C(=O)c2ccc(-n3cccn3)cc2Cl)C1 (centres undefined) | 36.6% |
| Cc1nc(C)n(CC2CCCN2Cc2nc(-c3ccoc3)no2)n1 (centres undefined) | 7.925% |
| Cc1cc(N2CCCCC2)nc(N(CCO)CCO)c1C#N | 31.8% |
| CCC(C)N(Cc1sccc1C)C(=O)c1cc(N)ccn1 (centres undefined) | 43.9% |
| Cc1ccc2c(n1)N(CCN(C)C)CCN(C(=O)c1ccoc1)C2 | 48.6% |
| Cc1nc(C2CCCN2Cc2cc(Cl)c3c(c2)OCCO3)no1 (centres undefined) | 45.4% |
| Cc1nn(C)c(C)c1CNCc1ccc(N2CCOCC2)nc1 | 32.8% |
| Cc1cnn(C2CN(CC(=O)NCCOc3ccccc3)C2)c1 | 3.15% |
| CC(=O)N1CCCN(C(=O)c2ccc(Sc3ccccn3)cc2)CC1 | -0.217% |
| CCOCCN1CCN(CCCS(C)(=O)=O)CC1C (centres undefined) | -52.5% |
| COc1ccc(CC(=O)N2CC(=O)NCC(C)(C)C2)cc1 | 60.1% |
| N#Cc1cccnc1OC1CCN(C(=O)c2cc(C3CC3)on2)CC1 | 34.3% |
| CN(CCC(O)c1ccccc1)Cc1nc(-c2ccccc2)no1 (centres undefined) | 62.9% |
| CC(=O)N1[C@H](CN(C)C)C[C@@H]2CN(C(=O)c3cccc(F)c3)CC[C@@H]21 | 29.9% |
| CC(C)N(C)C(=O)C1CCC(=O)N(CCc2cccc(F)c2)C1 (centres undefined) | 52.3% |
| CS(=O)(=O)c1ccccc1NC(=O)N[C@@H]1c2ccccc2C[C@@H]1O | 35% |
| NS(=O)(=O)N1CCc2ccc(NC(=O)CC(F)(F)F)cc21 | 63.3% |
| Clc1cccc(C[C@@H]2NCCC[C@@H]2Nc2ccccc2)c1 | 86.1% |
